The results in this text go back to paper PMC7862700, “An all-to-all approach to the identification of sequence-specific readers for epigenetic DNA modifications on cytosine”.

Common to all, as to assay: DAPPL (digital affinity profiling via proximity ligation, sequencing); 10 mM Tris-HCl pH 7.5, 50 mM NaCl, 1 mM DTT, 4% glycerol, room temperature, 30 min; GST-TFs on glutathione beads, 16-mer random dsDNA library, 0.1% formaldehyde crosslink after washing; high values mean tight binding
Common to all, as to details: protein: recombinant; tags: N-terminal GST; dsDNA, one strand shown

Experiment [1] deals with T1, FLI1 (Homo sapiens, UniProt Q01543 1-452).
T1 sequence: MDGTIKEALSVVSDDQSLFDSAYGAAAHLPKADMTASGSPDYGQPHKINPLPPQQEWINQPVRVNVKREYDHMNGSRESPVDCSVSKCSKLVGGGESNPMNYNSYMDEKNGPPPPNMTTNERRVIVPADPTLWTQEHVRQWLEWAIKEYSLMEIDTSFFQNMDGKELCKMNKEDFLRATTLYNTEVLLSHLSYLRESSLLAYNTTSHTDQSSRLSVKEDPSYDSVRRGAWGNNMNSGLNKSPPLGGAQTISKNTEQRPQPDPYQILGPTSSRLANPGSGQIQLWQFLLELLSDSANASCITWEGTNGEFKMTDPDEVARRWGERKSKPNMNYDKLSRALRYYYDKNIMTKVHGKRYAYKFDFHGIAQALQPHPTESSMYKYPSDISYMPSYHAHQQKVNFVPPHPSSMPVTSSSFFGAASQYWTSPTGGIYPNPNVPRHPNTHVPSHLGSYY
The procedure, abridged:
(§1)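 Each value of binding signal is a hexamer's read frequency for a factor divided by the same hexamer's frequency in the tag-only sample. Barcoded, bead-captured GST fusions of human transcription factors made in yeast were pooled with that sample and incubated with 200 nmole of a random double-stranded 16-mer DNA library in Tris/NaCl/DTT/glycerol buffer at room temperature for 30 min. Washing, 0.1% formaldehyde crosslinking, proximity ligation, PCR and Illumina NextSeq500 sequencing followed.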

In experiment [2] the target is ELF1 (Homo sapiens, UniProt P32519 1-619). A digest of the protocol: as §1
In experiment [3] the target is SPIB (Homo sapiens, UniProt Q01892 1-262). A digest of the protocol: as §1
Experiment [4] addresses T2, SPIC (Homo sapiens, UniProt Q8N5J4 1-248).
T2 sequence: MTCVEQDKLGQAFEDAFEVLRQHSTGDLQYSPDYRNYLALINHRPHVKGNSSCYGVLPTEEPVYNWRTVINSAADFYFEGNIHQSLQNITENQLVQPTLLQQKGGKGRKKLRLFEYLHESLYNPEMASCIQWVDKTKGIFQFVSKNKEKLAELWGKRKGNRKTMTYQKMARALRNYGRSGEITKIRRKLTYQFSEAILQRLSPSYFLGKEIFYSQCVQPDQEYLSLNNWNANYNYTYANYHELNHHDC
A digest of the protocol:
as §1

Experiment [5] concerns the target ELF4 (Homo sapiens, UniProt Q99607 1-663). The procedure, abridged: as §1
For experiment [6], the target named is T3, ELF3 (Homo sapiens, UniProt P78545 1-371).
T3 sequence: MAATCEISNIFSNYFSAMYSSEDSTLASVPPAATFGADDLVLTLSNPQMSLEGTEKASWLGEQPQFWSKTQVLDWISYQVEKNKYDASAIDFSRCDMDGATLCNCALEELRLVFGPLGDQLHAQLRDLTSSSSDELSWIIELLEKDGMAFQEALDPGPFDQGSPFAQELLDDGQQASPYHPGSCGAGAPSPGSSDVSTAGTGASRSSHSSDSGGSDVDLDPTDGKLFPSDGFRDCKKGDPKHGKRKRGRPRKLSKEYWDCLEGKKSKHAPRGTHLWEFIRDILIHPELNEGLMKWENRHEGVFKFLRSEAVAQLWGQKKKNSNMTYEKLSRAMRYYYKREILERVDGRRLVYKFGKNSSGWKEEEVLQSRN
A digest of the protocol:
as §1

The target in experiment [7] is T4, ERF (Homo sapiens, UniProt P50548 1-548).
T4 sequence: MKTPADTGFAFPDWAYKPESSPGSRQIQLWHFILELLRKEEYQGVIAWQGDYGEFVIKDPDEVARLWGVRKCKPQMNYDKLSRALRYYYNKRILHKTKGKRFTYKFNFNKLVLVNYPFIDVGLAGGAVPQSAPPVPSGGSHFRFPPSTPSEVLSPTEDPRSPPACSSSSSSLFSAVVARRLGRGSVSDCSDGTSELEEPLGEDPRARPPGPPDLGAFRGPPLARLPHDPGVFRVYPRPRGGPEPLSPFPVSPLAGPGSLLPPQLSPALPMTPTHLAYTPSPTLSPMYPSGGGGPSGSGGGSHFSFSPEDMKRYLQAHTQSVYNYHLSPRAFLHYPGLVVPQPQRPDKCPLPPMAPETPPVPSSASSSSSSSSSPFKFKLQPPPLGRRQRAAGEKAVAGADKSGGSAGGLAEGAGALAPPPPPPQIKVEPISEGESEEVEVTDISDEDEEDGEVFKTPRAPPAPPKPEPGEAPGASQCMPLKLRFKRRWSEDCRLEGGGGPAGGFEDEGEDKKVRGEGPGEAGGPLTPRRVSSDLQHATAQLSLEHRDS
The procedure, abridged: as §1

Experiment [8] deals with T5, ETV7 (Homo sapiens, UniProt Q9Y603 1-341).
T5 sequence: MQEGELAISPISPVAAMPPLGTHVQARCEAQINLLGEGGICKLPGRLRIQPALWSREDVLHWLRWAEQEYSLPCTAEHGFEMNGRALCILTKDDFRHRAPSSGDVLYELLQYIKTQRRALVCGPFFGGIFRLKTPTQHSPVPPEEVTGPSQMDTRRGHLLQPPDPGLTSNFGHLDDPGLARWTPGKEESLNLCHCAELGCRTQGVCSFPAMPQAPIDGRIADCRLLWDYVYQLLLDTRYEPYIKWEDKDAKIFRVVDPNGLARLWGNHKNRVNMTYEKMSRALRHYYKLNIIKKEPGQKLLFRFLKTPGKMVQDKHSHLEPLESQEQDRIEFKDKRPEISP
The procedure, abridged: as §1

In experiment [9] the target is ETV6 (Homo sapiens, UniProt P41212 1-452). A digest of the protocol:
as §1

SPIB, sequence (Q01892 whole entry): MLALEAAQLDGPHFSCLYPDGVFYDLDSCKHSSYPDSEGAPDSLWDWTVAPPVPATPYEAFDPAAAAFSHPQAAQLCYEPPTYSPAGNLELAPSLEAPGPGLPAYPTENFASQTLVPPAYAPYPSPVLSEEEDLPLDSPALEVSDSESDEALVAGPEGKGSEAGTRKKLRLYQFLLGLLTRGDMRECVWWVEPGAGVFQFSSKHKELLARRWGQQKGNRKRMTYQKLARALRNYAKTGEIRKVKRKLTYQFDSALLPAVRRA
ETV6, sequence (P41212 whole entry): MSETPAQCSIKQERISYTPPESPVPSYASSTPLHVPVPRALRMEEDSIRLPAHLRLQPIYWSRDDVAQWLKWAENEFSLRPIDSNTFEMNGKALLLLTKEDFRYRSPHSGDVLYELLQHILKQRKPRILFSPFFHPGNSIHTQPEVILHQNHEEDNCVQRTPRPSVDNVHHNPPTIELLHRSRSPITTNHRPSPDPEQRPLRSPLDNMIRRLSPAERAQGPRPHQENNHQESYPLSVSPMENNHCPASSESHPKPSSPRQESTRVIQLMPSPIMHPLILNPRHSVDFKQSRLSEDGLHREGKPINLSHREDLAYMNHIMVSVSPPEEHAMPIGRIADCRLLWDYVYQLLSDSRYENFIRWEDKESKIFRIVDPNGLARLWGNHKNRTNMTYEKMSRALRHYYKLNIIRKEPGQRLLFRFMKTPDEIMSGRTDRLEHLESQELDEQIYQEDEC
ELF1, sequence (P32519 whole entry): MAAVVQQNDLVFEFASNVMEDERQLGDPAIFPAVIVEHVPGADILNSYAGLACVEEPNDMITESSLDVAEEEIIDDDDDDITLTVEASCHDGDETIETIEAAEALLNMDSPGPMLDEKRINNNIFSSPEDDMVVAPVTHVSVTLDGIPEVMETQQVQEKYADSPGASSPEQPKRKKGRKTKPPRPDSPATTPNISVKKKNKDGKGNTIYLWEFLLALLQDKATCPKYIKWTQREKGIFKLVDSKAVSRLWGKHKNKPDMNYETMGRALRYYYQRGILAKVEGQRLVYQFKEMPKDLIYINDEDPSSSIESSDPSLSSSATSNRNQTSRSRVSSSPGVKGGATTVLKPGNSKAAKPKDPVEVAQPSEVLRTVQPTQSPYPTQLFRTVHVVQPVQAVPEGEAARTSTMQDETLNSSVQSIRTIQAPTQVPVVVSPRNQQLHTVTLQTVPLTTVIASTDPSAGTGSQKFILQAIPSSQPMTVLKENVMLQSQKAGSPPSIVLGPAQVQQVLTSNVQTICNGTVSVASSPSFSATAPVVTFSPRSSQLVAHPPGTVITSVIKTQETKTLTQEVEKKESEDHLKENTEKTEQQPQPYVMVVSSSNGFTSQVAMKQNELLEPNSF
ELF4, sequence (Q99607 whole entry): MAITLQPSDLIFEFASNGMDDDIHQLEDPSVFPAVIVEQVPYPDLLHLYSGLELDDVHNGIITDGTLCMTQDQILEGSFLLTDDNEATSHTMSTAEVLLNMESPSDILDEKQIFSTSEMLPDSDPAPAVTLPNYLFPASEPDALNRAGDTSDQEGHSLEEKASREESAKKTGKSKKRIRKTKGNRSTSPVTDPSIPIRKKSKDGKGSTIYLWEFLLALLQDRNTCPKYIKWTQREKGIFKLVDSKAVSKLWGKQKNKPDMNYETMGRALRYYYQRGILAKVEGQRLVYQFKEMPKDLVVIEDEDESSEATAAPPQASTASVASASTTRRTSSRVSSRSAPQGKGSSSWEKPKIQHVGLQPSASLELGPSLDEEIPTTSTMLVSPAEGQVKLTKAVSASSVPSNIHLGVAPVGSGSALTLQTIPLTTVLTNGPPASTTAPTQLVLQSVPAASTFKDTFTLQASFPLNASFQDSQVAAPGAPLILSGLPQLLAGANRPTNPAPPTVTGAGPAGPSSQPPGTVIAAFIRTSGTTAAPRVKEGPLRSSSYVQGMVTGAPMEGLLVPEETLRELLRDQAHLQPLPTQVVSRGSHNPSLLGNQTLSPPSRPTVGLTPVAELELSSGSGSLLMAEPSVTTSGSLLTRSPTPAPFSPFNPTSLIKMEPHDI

As for AATGTG, the binding signal was 1.04 fold enrichment (6-mer frequency, TF over GST control) in [1]; 1 fold enrichment (6-mer frequency, TF over GST control) in experiment [2]; 1 fold enrichment (6-mer frequency, TF over GST control) in [3]; 1.02 fold enrichment (6-mer frequency, TF over GST control) in experiment [4]; 1.03 fold enrichment (6-mer frequency, TF over GST control) in experiment [5]; 1.07 fold enrichment (6-mer frequency, TF over GST control) in [6]. Moreover, the binding signal is 1.01 fold enrichment (6-mer frequency, TF over GST control) in experiment [7]; 1.02 fold enrichment (6-mer frequency, TF over GST control) in experiment [8]; 1.01 fold enrichment (6-mer frequency, TF over GST control) in [9].
